Hit rate of the full screen: of about 16,000 compounds, about 5,800 (36%) were called active. About 23% were inconclusive and are not listed. The list shows a part of the results. Unmarked numbers belong to inactive results. Calls come from the whole dose curve; as a rule, active = well fitted curve in the direction sought with a large enough effect; inconclusive = small, poorly fitted or top-dose-only effect, or effect the other way; inactive = no such curve, though single readings can be large or run the other way.
Target: Cytochrome P450 2C19 (Homo sapiens) (UniProt P33261)
Assay: Cytochrome panel assay with activity outcomes
Details: recombinant CYP, pro-luciferin dealkylation, luminescence, p450-cyp2c19; series mostly up to 57.1 µM; activity, negative = inhibition: at the top concentration
% is set by controls: 0 for no effect and ±100 for the full control effect.

Sequence of Cytochrome P450 2C19 (Homo sapiens) (P33261 whole entry, looked up): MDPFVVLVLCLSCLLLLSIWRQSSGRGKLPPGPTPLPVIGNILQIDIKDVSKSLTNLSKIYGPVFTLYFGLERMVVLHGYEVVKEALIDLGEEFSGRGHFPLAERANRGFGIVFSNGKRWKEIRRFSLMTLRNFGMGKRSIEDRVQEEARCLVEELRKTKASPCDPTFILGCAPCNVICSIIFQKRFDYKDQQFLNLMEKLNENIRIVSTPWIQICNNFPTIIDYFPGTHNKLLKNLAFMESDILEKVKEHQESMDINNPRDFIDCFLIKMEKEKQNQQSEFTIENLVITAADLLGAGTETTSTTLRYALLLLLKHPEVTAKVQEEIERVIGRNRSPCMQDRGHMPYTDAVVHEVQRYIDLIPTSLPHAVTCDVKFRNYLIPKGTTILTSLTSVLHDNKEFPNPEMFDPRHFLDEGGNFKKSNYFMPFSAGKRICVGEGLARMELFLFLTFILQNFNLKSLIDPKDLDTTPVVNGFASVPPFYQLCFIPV

Q: `C[C@@](O)(CNS(=O)(=O)c1ccccc1)c1ccccc1` was tested. Which AC50 did it give?
A: 1000 nM (active)

Q: `CCn1c(SCC(=O)Nc2nc3ccc(C)cc3s2)nc2c(c1=O)SC(C)C2` (stereo not drawn) was tested. Which AC50 did it give?
A: 2820 nM (active)

Q: `Cc1noc(C)c1-c1ccc2ncnc(N3CCN(C)CC3)c2c1` was tested. Which “activity, negative = inhibition” value did it give?
A: -24.5%

Q: For `Cc1ccc(S(=O)(=O)CCCS(=O)(=O)c2ccc(C)cc2)cc1`, which AC50 is on record?
A: 10000 nM (active)

Q: With `C=CCn1c(C)cc(C(=O)CN2C(=O)c3ccccc3C2=O)c1C` as the compound, how does the AC50 read?
A: 3980 nM (active)

Q: Which AC50 does the source give for `COCCNC(=O)CCCCCn1c(=S)[nH]c2ccccc2c1=O` here?
A: 22400 nM (active)

Q: `CC(C)=CCC/C(C)=C/CC/C(C)=C/CSc1ccccc1C(=O)O` was tested. Which “activity, negative = inhibition” value did it give?
A: -8.59%

Q: With `COc1cccc(-c2nccc(NC3CCNCC3)n2)c1` as the compound, how does the “activity, negative = inhibition” value read?
A: -23%

Q: Which AC50 does the source give for `Cc1cc(C)n2nc(SCN3C(=O)c4ccccc4C3=O)nc2n1` here?
A: 2510 nM (active)

Q: How did the AC50 turn out when `CCn1c(SCC(=O)Nc2ccc3c(c2)OCCO3)nc2c(c1=O)SC(C)C2` (stereo not drawn) was run?
A: 8910 nM (active)

Q: For `c1ccc(Nc2ncncc2-c2ccc3c(c2)OCO3)cc1`, which AC50 is on record?
A: 251 nM (active)

Q: How did the AC50 turn out when `Cc1ccc2nc(NC(=O)CSc3nc4c(c(=O)n3C)SC(C)C4)sc2c1` (stereo not drawn) was run?
A: 5620 nM (active)

Q: `COc1cc(OC)c(C2C(C(=O)Nc3ccc(C)cc3C)=C(C)Nc3ncnn32)cc1OC` (stereo not drawn) was tested. Which “activity, negative = inhibition” value did it give?
A: -25.1%

Q: Which AC50 does the source give for `c1ccc(CNc2ncncc2-c2ccc3c(c2)OCO3)cc1` here?
A: 501 nM (active)

Q: With `OC1(c2ccc(OC(F)F)cc2)CSC(=Nc2cccnc2)N1C1CC1` (stereo not drawn) as the compound, how does the AC50 read?
A: 79.4 nM (active)

Q: For `COC(=O)N1CCC2(CC1)CCN(c1ccncc1)CC2`, which “activity, negative = inhibition” value is on record?
A: 40%

Q: `O=c1c(-c2ccccc2)nc2cnc(Oc3cccc(Cl)c3)nc2n1C1CC1` was tested. Which “activity, negative = inhibition” value did it give?
A: -83.9%

Q: For `O=C(COc1ccc(Cl)cc1Cl)N/N=C/CCc1ccccc1`, which AC50 is on record?
A: 2000 nM (active)

Q: How did the AC50 turn out when `CC(C/C=N/NC(=O)COc1cc(Cl)ccc1Cl)c1ccccc1` (stereo not drawn) was run?
A: 447 nM (active)

Q: With `Cc1cccc(CNc2ncncc2-c2ccc3c(c2)OCO3)c1` as the compound, how does the AC50 read?
A: 501 nM (active)

Q: How did the “activity, negative = inhibition” value turn out when `COc1ccc2c(CC(=O)NCC3CCC(C(=O)O)CC3)cc(=O)oc2c1` (stereo not drawn) was run?
A: -27.3%

Q: Which AC50 does the source give for `Cc1cccc(OC(=O)CN2C(=O)C3C4CCC(C4)C3C2=O)c1C` (stereo not drawn) here?
A: 3980 nM (active)

Q: For `C#CCCCO/N=C1/C[C@@H](O)[C@@H](O)[C@@H]2[C@@H]3C(=O)N(C4CCCCC4)C(=O)[C@H]3CC[C@H]12`, which activity, negative = inhibition is on record?
A: 4.77% [at 11.4 µM]

Q: Which AC50 does the source give for `c1cncc(CNc2ncncc2-c2ccc3c(c2)OCO3)c1` here?
A: 200 nM (active)

Q: `CC12COC3(C(=O)Nc4nccs4)CC1CCC32C` (stereo not drawn) was tested. Which AC50 did it give?
A: 2240 nM (active)

Q: For `c1csc(CNc2ncncc2-c2ccc3c(c2)OCO3)c1`, which AC50 is on record?
A: 794 nM (active)

Q: Which AC50 does the source give for `COC(=O)c1cccc(C(=O)Nc2ccc(C)cc2)n1` here?
A: 11200 nM (active)

Q: For `Nc1nc(N)c2nn(-c3ccc(C(=O)O)cc3)nc2n1`, which activity, negative = inhibition is on record?
A: 19.9% [at 11.4 µM]

Q: `COCCn1c(=S)[nH]c2cc(C(=O)NC(C)C)ccc2c1=O` was tested. Which AC50 did it give?
A: 15800 nM (active)

Q: How did the AC50 turn out when `O=S(=O)(c1ccccc1)N1CCC2(CCCN(Cc3ccncc3)C2)CC1` was run?
A: 316 nM (active)

Q: With `C[N+]1(CCC(=O)c2ccco2)CC2CCC(CC2)C1` (stereo not drawn) as the compound, how does the activity, negative = inhibition read?
A: -31.3% [at 11.4 µM]

Q: For `COc1ccc(CNc2nc3nc4c(c(=O)n3[nH]2)CCC4)cc1`, which “activity, negative = inhibition” value is on record?
A: -14.3%

Q: With `COc1ccccc1CNC(=O)CSc1nc2nc(C)cc(C)n2n1` as the compound, how does the AC50 read?
A: 10000 nM (active)

Q: How did the “activity, negative = inhibition” value turn out when `Cc1ccc(/C=C/c2nnc(-c3ccc(C)cc3)o2)cc1` was run?
A: -16.4%

Q: `COc1cccc(Nc2ncc3nc(-c4ccc(Cl)cc4)c(=O)n(CCC#N)c3n2)c1` was tested. Which “activity, negative = inhibition” value did it give?
A: -11.3%

Q: For `Cc1nc2ncnn2c(C)c1CCC(=O)NCc1ccccc1`, which “activity, negative = inhibition” value is on record?
A: -23.7%

Q: `Cc1cc(C)n2nc(SCc3cc(=O)oc4ccc5ccccc5c34)nc2n1` was tested. Which AC50 did it give?
A: 8910 nM (active)

Q: `CC1(O)c2ccccc2C(=O)N1CCc1ccccc1F` (stereo not drawn) was tested. Which AC50 did it give?
A: 251 nM (active)

Q: Which “activity, negative = inhibition” value does the source give for `O=S(=O)(O)C1CCNCC1` here?
A: 12.3%

Q: With `COC(=O)N1CCC2(CCN(Cc3nccs3)CC2)CC1` as the compound, how does the “activity, negative = inhibition” value read?
A: 12.1%

Q: For `COc1cc(N=c2ssnc2Cl)cc(OC)c1OC`, which AC50 is on record?
A: 1120 nM (active)

Q: With `CC(=O)OC[C@H]1O[C@@H](ON=C(C)C)[C@H](OC(C)=O)[C@@H](OC(C)=O)[C@H]1OC(C)=O` as the compound, how does the activity, negative = inhibition read?
A: 32.2% [at 11.4 µM]

Q: How did the activity, negative = inhibition turn out when `Cc1cc(C)c(O)c(Cc2cccc(Cc3cc(C)cc(C)c3O)c2O)c1` was run?
A: 8% [at 11.4 µM]

Q: Which “activity, negative = inhibition” value does the source give for `COC(=O)c1c(C)[nH]c(C)c1C(=O)c1ccccc1Cc1ccccc1` here?
A: -8.63%

Q: How did the activity, negative = inhibition turn out when `C/C(CCN1CCCCc2nc(C)c(C)cc21)=N\O[C@@H](C)CN1CCCCc2nc(C)c(C)cc21` was run?
A: 42.7% [at 11.4 µM]

Q: Which “activity, negative = inhibition” value does the source give for `[N-]=[N+]=Nc1ccc(C(=O)CSC[C@@H](NC(=O)CC[C@@H](N)C(=O)O)C(=O)NCC(=O)O)cc1` here?
A: -17.4%

Q: `CC(C)c1nnc(-c2ccc(Cl)cc2)c(N(C)C)n1` was tested. Which AC50 did it give?
A: 2510 nM (active)

Q: `N#Cc1ccc(CN2CCCC3(CCN(S(=O)(=O)c4ccccc4)CC3)C2)cc1` was tested. Which AC50 did it give?
A: 15800 nM (active)
